4 compounds from PubChem BioAssay (EPA / NIEHS) can be followed below.

Read-out in assay [1]: flavin-containing dimethylaniline monooxygenases 3 (FMO3), FMO3 (gene 2328)
The assay can be described thus: LTEA_HepaRG_FMO3: Life Technologies and Expression Analysis (LTEA) Assay for flavin-containing dimethylaniline monooxygenases 3 (FMO3) using HepaRG (AID 2283453). To be noted: mRNA level, 48 h; actives raise or lower the signal. In short, it runs like this:
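Differentiated HepaRG cells in serum-free induction medium, exposed 48 h in duplicate to 8 half-log concentrations up to 100 uM in 0.5% DMSO. FMO3 mRNA by qRT-PCR, normalized to ACTB, GAPDH, POLR2A; bidirectional fit vs DMSO.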

Read-out in assay [2]: Cytochrome P450 (CYP1A1), CYP1A1 (gene 1543)
The assay can be described thus: LTEA_HepaRG_CYP1A1: Life Technologies and Expression Analysis (LTEA) Assay for Cytochrome P450 (CYP1A1) using HepaRG (AID 2283454). As to conditions: mRNA level, 48 h; actives raise or lower the signal. The method in brief:
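Differentiated human HepaRG cells, after 48 h plating, exposed in duplicate for 48 h in serum-free induction medium to 8 half-log concentrations up to 100 uM in 0.5% DMSO. CYP1A1 mRNA by qRT-PCR, normalized to ACTB/GAPDH/POLR2A; bidirectional fit versus DMSO.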

Read-out in assay [3]: CFLAR gene, CFLAR (gene 8837)
The assay can be described thus: LTEA_HepaRG_CFLAR: Life Technologies and Expression Analysis (LTEA) Assay for CFLAR gene using HepaRG (AID 2283455). To be noted: mRNA level, 48 h; actives raise or lower the signal. The method in brief: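 HepaRG, 48 h exposure, 8-pt conc-response (100 uM top, half-log), 0.5% DMSO vehicle, duplicates. CFLAR expression by qRT-PCR; ACTB/GAPDH/POLR2A normalization; gain or loss fit vs DMSO baseline.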

Read-out in assay [4]: Forkhead box O1 (FOXO1), FOXO1 (gene 2308)
The assay can be described thus: LTEA_HepaRG_FOXO1: Life Technologies and Expression Analysis (LTEA) Assay for Forkhead box O1 (FOXO1) using HepaRG (AID 2283456). To be noted: mRNA level, 48 h; actives raise or lower the signal. In short, it runs like this:
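Readout is FOXO1 transcript level by multiplexed qRT-PCR against three housekeeping genes, curve-fitted in both directions relative to 0.5% DMSO vehicle. Human HepaRG cultures received chemicals for 48 h, up to 100 uM in half-log steps.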

Read-out in assay [5]: growth arrest and DNA damage 45 (GADD45A), GADD45A (gene 1647)
The assay can be described thus: LTEA_HepaRG_GADD45A: Life Technologies and Expression Analysis (LTEA) Assay for growth arrest and DNA damage 45 (GADD45A) using HepaRG (AID 2283458). To be noted: mRNA level, 48 h; actives raise or lower the signal. In short, it runs like this:
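Cells plated and cultured 48 h, switched to serum-free induction medium, then dosed for 48 h (100 uM top, half-log dilutions, 0.5% DMSO). RNA was isolated and transcript measured by Fluidigm qRT-PCR.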

Read-out in assay [6]: Forkhead box O3 (FOXO3), FOXO3 (gene 2309)
The assay can be described thus: LTEA_HepaRG_FOXO3: Life Technologies and Expression Analysis (LTEA) Assay for Forkhead box O3 (FOXO3) using HepaRG (AID 2283459). As to conditions: mRNA level, 48 h; actives raise or lower the signal. In short, it runs like this: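 HepaRG, 48 h post-dose; 8 conc., half-log from 100 uM, 0.5% DMSO, duplicates; serum-free induction medium. Readout: FOXO3 mRNA, TaqMan qRT-PCR, housekeeping-normalized. Bidirectional curve fit vs DMSO baseline.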

Read-out in assay [7]: ABC Transporter (ABCC3), ABCC3 (gene 8714)
The assay can be described thus: LTEA_HepaRG_ABCC3: Life Technologies and Expression Analysis (LTEA) Assay for ABC Transporter (ABCC3) using HepaRG (AID 2283462). As to conditions: mRNA level, 48 h; actives raise or lower the signal. In short, it runs like this:
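Differentiated human HepaRG cells exposed 48 h in serum-free induction medium, 0.5% DMSO vehicle, 8-point half-log series to 100 uM in duplicate. ABCC3 mRNA by qRT-PCR, normalised to ACTB, GAPDH, POLR2A; bidirectional fit vs DMSO.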

Read-out in assay [8]: ABC Transporter (ABCB11), ABCB11 (gene 8647)
The assay can be described thus: LTEA_HepaRG_ABCB11: Life Technologies and Expression Analysis (LTEA) Assay for ABC Transporter (ABCB11) using HepaRG (AID 2283463). To be noted: mRNA level, 48 h; actives raise or lower the signal. In short, it runs like this:
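ABCB11 transcript levels are read by Fluidigm TaqMan qRT-PCR after 48 h chemical treatment of human HepaRG cells. Concentrations span 100 uM downward in half-log steps with 0.5% DMSO; gain or loss is fitted against DMSO controls.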

Read-out in assay [9]: ABC Transporter (ABCC2), ABCC2 (gene 1244)
The assay can be described thus: LTEA_HepaRG_ABCC2: Life Technologies and Expression Analysis (LTEA) Assay for ABC Transporter (ABCC2) using HepaRG (AID 2283464). To be noted: mRNA level, 48 h; actives raise or lower the signal. In short, it runs like this: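 Differentiated HepaRG cells in serum-free induction medium exposed 48 h to eight half-log concentrations up to 100 uM, 0.5% DMSO, in duplicate. ABCC2 mRNA measured by qRT-PCR (TaqMan, Fluidigm), normalized to ACTB, GAPDH and POLR2A. Fitted in both directions against DMSO.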

Read-out in assay [10]: Broad substrate specificity ATP-binding cassette transporter ABCG2 (Homo sapiens) (UniProt Q9UNQ0)
The assay can be described thus: LTEA_HepaRG_ABCG2: Life Technologies and Expression Analysis (LTEA) Assay for ABC Transporter (ABCG2) using HepaRG (AID 2283465). To be noted: mRNA level, 48 h; actives raise or lower the signal. The method in brief: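 Read-out is ABCG2 mRNA induction or loss quantified by qRT-PCR after 48 h chemical treatment of human HepaRG cells, normalized to three housekeeping genes. Concentrations reached 100 uM top in half-log steps; fitting was bidirectional against 0.5% DMSO.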

Read-out in assay [11]: ATP-citrate lyase (ACLY), ACLY (gene 47)
The assay can be described thus: LTEA_HepaRG_ACLY: Life Technologies and Expression Analysis (LTEA) Assay for ATP-citrate lyase (ACLY) using HepaRG (AID 2283466). To be noted: mRNA level, 48 h; actives raise or lower the signal. In short, it runs like this: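 HepaRG, 48 h exposure, 8-pt half-log dilutions (top 100 uM), 0.5% DMSO. Readout: ACLY mRNA, TaqMan qRT-PCR, housekeeping-normalized (ACTB/GAPDH/POLR2A). Bidirectional curve fit vs DMSO.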

Read-out in assay [12]: Peroxisomal acyl-coenzyme A oxidase 1 (ACOX1) gene, ACOX1 (gene 51)
The assay can be described thus: LTEA_HepaRG_ACOX1: Life Technologies and Expression Analysis (LTEA) Assay for Peroxisomal acyl-coenzyme A oxidase 1 (ACOX1) gene using HepaRG (AID 2283467). As to conditions: mRNA level, 48 h; actives raise or lower the signal. The method in brief: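 Measured by qRT-PCR against three housekeeping genes: ACOX1 transcript change in human HepaRG cells after 48 h dosing. Concentrations ran up to 100 uM in half-log steps. Curves were fitted bidirectionally relative to 0.5% DMSO.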

Read-out in assay [13]: Alkaline Phosphatase, Placental (ALPP) gene, ALPP (gene 250)
The assay can be described thus: LTEA_HepaRG_ALPP: Life Technologies and Expression Analysis (LTEA) Assay for Alkaline Phosphatase, Placental (ALPP) gene using HepaRG (AID 2283468). To be noted: mRNA level, 48 h; actives raise or lower the signal. The method in brief:
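HepaRG cells plated 48 h, then exposed in duplicate for 48 h in serum-free induction medium to 8-point half-log series from 100 uM in 0.5% DMSO. ALPP mRNA by TaqMan qRT-PCR, normalized to ACTB/GAPDH/POLR2A; bidirectional fit versus DMSO.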

Read-out in assay [14]: Bcl-2 (BAD) gene, BAD (gene 572)
The assay can be described thus: LTEA_HepaRG_BAD: Life Technologies and Expression Analysis (LTEA) Assay for Bcl-2 (BAD) gene using HepaRG (AID 2283469). As to conditions: mRNA level, 48 h; actives raise or lower the signal. The method in brief:
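BAD transcript change, measured by qRT-PCR against three housekeeping genes and fitted in both directions relative to 0.5% DMSO, after 48 h chemical treatment of human HepaRG liver cells at concentrations up to 100 uM.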

Read-out in assay [15]: Bcl-2 (BAX) gene, BAX (gene 581)
The assay can be described thus: LTEA_HepaRG_BAX: Life Technologies and Expression Analysis (LTEA) Assay for Bcl-2 (BAX) gene using HepaRG (AID 2283470). As to conditions: mRNA level, 48 h; actives raise or lower the signal. The method in brief:
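HepaRG (human liver), 48 h exposure, duplicate wells. 8-pt curve, half-log from 100 uM, 0.5% DMSO. BAX transcript by TaqMan qRT-PCR; ACTB/GAPDH/POLR2A normalization; gain or loss vs DMSO baseline.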

Read-out in assay [16]: Alpha-fetoprotein (AFP) gene, AFP (gene 174)
The assay can be described thus: LTEA_HepaRG_AFP: Life Technologies and Expression Analysis (LTEA) Assay for Alpha-fetoprotein (AFP) gene using HepaRG (AID 2283472). To be noted: mRNA level, 48 h; actives raise or lower the signal. In short, it runs like this: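 HepaRG, single lot; 48 h post-plating -> serum-free induction medium; cpd 8-pt, 100 uM top, half-log, 0.5% DMSO, duplicate, 48 h. RNA -> qRT-PCR AFP, norm ACTB/GAPDH/POLR2A. Bidirectional fit vs DMSO.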

Assay [17] in a line: CEETOX_H295R_TESTO: CeeTox H295R High-throughput Steroidogenesis Assay for Testosterone (TESTO) (AID 2283457). To be noted: actives raise or lower the signal. In short, it runs like this:
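H295R adrenal cells, passage ≤10, exposed to chemicals for 48 h. Testosterone in medium measured by MTBE extraction and HPLC-MS/MS against a 7-point standard curve. Bidirectional fit versus DMSO; MTT viability checked in the same wells.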

Read-out in assay [18]: ABC Transporter (ABCB1), ABCB1 (gene 5243)
The assay can be described thus: LTEA_HepaRG_ABCB1: Life Technologies and Expression Analysis (LTEA) Assay for ABC Transporter (ABCB1) using HepaRG (AID 2283460). To be noted: mRNA level, 48 h; actives raise or lower the signal. In short, it runs like this: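 Expression of ABCB1 was quantified by qRT-PCR against three housekeeping genes after human HepaRG cultures received test chemicals for 48 hours. Concentrations spanned eight half-log steps topping at 100 uM in 0.5% DMSO; gain or loss of signal was fitted relative to vehicle.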

Read-out in assay [19]: adenosine kinase (ADK) gene, ADK (gene 132)
The assay can be described thus: LTEA_HepaRG_ADK: Life Technologies and Expression Analysis (LTEA) Assay for adenosine kinase (ADK) gene using HepaRG (AID 2283471). To be noted: mRNA level, 48 h; actives raise or lower the signal. In short, it runs like this:
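ADK expression quantified by qRT-PCR, normalised to three housekeeping genes, after 48 h exposure of HepaRG cells to eight concentrations (top 100 uM, half-log steps, duplicate, 0.5% DMSO). Up- or down-regulation fitted relative to vehicle.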

Calls of active or inactive are those of the source. Rule for the calls: active = hit-call score of the fitted dose curve at least 0.9, where 1 is the maximum; inactive = score below 0.9.

Broadly, the AC50 is the concentration giving half of the maximal activity seen.

Chain of Broad substrate specificity ATP-binding cassette transporter ABCG2 (Homo sapiens) (Q9UNQ0 whole entry, looked up): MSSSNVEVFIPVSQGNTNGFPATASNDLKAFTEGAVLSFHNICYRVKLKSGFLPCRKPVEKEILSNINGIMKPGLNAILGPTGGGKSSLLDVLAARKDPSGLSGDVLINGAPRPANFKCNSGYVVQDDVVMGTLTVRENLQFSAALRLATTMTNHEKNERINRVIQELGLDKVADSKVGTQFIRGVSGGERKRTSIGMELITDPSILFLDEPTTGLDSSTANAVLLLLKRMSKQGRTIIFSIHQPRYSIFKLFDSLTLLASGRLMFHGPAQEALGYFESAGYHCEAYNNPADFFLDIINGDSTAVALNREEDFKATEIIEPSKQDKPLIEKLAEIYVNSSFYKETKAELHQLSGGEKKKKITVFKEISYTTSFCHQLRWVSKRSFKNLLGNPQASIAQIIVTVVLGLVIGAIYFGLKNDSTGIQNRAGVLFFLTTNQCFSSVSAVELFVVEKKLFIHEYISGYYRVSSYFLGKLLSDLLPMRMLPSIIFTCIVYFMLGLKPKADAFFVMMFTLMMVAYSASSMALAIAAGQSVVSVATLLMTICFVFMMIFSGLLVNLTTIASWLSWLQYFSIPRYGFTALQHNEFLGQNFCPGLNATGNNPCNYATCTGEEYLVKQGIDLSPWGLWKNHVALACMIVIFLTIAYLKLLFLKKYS

In the case of `CCC[CH2][Sn]([Cl])([CH2]CCC)[CH2]CCC`, the half-maximal activity concentration (AC50) in [1] was 2.31 µM (active); in assay [2], 2.35 µM (active); in assay [3], 4.12 µM (active); in assay [4] it was 18.8 µM (active); in assay [5] it was 50 µM (active); in assay [8], 2.06 µM (active). In addition, the AC50 was 3.8 µM (active) in assay [9]; 1.49 µM (active) in [10]; 3.11 µM (active) in [12]; 3.79 µM (active) in assay [13]; 1.72 µM (active) in [15]; 0.59 µM (active) in assay [16]. Moreover, the compound was classed as inactive in assay [6], in assay [7], in [11] and in [14].
Turning to `O=C(Nc1ccccc1)c1ccccc1I`, the AC50 in [2] is 27.7 µM (active); in [6], 14.6 µM (active); in assay [8], 23.3 µM (active); in assay [10], 11.7 µM (active); in assay [16] it was 50 µM (active). In addition, the outcome in assay [3], in assay [4], in [17], in assay [5], in [18] and in [7] was inactive. Also, the compound was called inactive in assay [9], in assay [11], in assay [13], in assay [14] and in assay [19].
Consider `Oc1ccccc1Cl`, for which the compound was called inactive in assay [1], in assay [2], in assay [3], in [4], in [5] and in [6]. Also, the call in assay [7], in assay [8], in assay [9], in assay [10], in [11] and in [13] was inactive. The compound was classed as inactive in [14], in assay [15] and in assay [16].
For `OCCCl`, the compound was classed as inactive in assay [1], in [2], in assay [3], in assay [4], in assay [5] and in [6]. Also, the call in assay [7], in assay [8], in [9], in assay [10], in assay [11] and in assay [13] was inactive. In addition, the result in [14] and in [16] was inactive.
